Counter-ions that a name gives are not always drawn. ± gives the standard deviation of the averaged measurements.
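Also: viability read as CCK-8 absorbance at 450 nm in cells co-exposed to the GPX4 inhibitor RSL3, relative to a 0.01% DMSO vehicle control.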

This assay deals with HT-1080. The assay is described as follows: relative cell viability with RSL3 co-treatment (fraction of control); higher = stronger protection from RSL3-induced ferroptosis (higher viability). To be noted: 10 µM.
For the compound `Cc1cc(C)c(/C=C2\C(=O)Nc3ccccc32)[nH]1` [Semaxanib (SU5416)], the relative cell viability was 0.983 ± 0.15.
In the case of `COc1ncc(-c2ccc3nccc(-c4ccnnc4)c3c2)cc1NS(=O)(=O)c1ccc(F)cc1F` it was 0.24 ± 0.14.
The value for `Cc1c(NC(=O)c2ccc(C(C)(C)C)cc2)cccc1-c1cn(C)c(=O)c(Nc2ccc(C(=O)N3CCOCC3)cc2)n1` was 0.647 ± 0.1; that for `CN(C)CCCn1cc(C2=C(c3c[nH]c4ccccc34)C(=O)NC2=O)c2ccccc21` was 0.837 ± 0.045.
The value for `O=C1NCCc2[nH]c(-c3ccncc3)cc21` was 0.69 ± 0.04; that for `Cc1cnc(Nc2ccc(N3CCN(C)CC3)cc2)nc1Nc1cccc(S(=O)(=O)NC(C)(C)C)c1` was 0.223 ± 0.061; that for `O=c1cc(N2CCOCC2)oc2c(-c3ccccc3)cccc12` was 0.76 ± 0.16.
`Fc1cc(-c2cccc3ncc(-c4cnn(C5CCNCC5)c4)nc23)cc(F)c1CN1CCOCC1`: the relative cell viability came out at 0.787 ± 0.058.
Turning to `Nc1nc(Nc2ccc(S(N)(=O)=O)cc2)nn1C(=O)c1c(F)cccc1F`, the relative cell viability worked out at 0.53 ± 0.095.
In the case of `CNc1nc(-c2ccc3c(N)n[nH]c3c2)cc(N2C[C@@H](C(=O)NC3CCCCC3)CC[C@H]2C)n1` it was 0.647 ± 0.13; in that of `CC[C@H](CO)Nc1nc(NCc2ccccc2)c2ncn(C(C)C)c2n1` [Roscovitine (Seliciclib,CYC202)], 0.793 ± 0.12; in that of `Cc1ccc(C(=O)Nc2ccc(CN3CCN(C)CC3)c(C(F)(F)F)c2)cc1C#Cc1cnc2cccnn12`, 0.64 ± 0.11.
The value for `O=c1ccc2ccc(O)c(O)c2o1` [Daphnetin] was 0.85 ± 0.017.
As to `Oc1c2ccccc2c2c3c(cccc13)N=N2`, the relative cell viability was found to be 0.71 ± 0.036.
In the case of `CC1=C(C(=O)Nc2cc3cn[nH]c3cc2F)C(c2ccc(C(F)(F)F)cc2)CC(=O)N1` (centres undefined) it was 0.883 ± 0.084; in that of `C[C@@H](Oc1cc(-n2cnc3ccc(CN4CCN(C)CC4)cc32)sc1C(N)=O)c1ccccc1C(F)(F)F`, 0.573 ± 0.042; in that of `O=S(=O)(c1cccc2cnccc12)N1CCCNCC1` [Fasudil (HA-1077) HCl], 1.13 ± 0.1.
As for `O=C(NCc1cccc(O)c1)Nc1nc(-c2ccncc2)cs1`, the relative cell viability came to 0.77 ± 0.05.
In the case of `COc1ccccc1-c1cc(Nc2cccc(CS(N)(=O)=O)c2)ncn1` it was 0.613 ± 0.095; in that of `O=C(O)c1ccc(Nc2ncc3c(n2)-c2ccc(Cl)cc2C(c2c(F)cccc2F)=NC3)cc1`, 0.433 ± 0.045; in that of `Cc1ccc(NC(=O)c2cccc(N(C)C)c2)cc1NC(=O)c1ccc(O)cc1`, 0.587 ± 0.15.
The value for `COc1ncc(-c2cc(-c3ncc(CN4C[C@@H](C)O[C@@H](C)C4)o3)c3cn[nH]c3c2)cc1NS(C)(=O)=O` was 0.563 ± 0.051; that for `CCc1ccc(/C=C2/SC(=S)NC2=O)cc1` was 0.62 ± 0.087.
With `CC(C)(O)CC(=O)NCCn1ccc2ncnc(Nc3ccc(Oc4cccc(C(F)(F)F)c4)c(Cl)c3)c21`, the relative cell viability was found to be 0.567 ± 0.04.
The value for `Cc1ccccc1CN1C2=NCCN2C(=O)C2=C1CCN(Cc1ccccc1)C2` [TIC10 Analogue] was 0.62 ± 0.079; that for `O=C(NOCC(O)CO)c1cc(Br)c(F)c(F)c1Nc1ccc(I)cc1F` (centres undefined) was 0.897 ± 0.061.
The value for `Cc1nc(NC(=O)N2CCC[C@H]2C(N)=O)sc1-c1ccnc(C(C)(C)C(F)(F)F)c1` [Alpelisib (BYL719)] was 0.827 ± 0.015; that for `Oc1ccc(-c2nc(-c3ccc(F)cc3)c(-c3ccncc3)[nH]2)cc1` was 0.717 ± 0.05.
In the case of `O=S(=O)(NCCNC/C=C/c1ccc(Br)cc1)c1cccc2cnccc12` it was 0.577 ± 0.045; in that of `COc1cc2c(Oc3ccc(NC(=O)C4(C(=O)Nc5ccc(F)cc5)CC4)cc3F)ccnc2cc1OCCCN1CCOCC1`, 0.287 ± 0.064; in that of `COc1cc2ncnc(Nc3cccc(Cl)c3F)c2cc1OC(=O)N1CCN(C)C[C@H]1C`, 0.617 ± 0.025.
On to `O=C(Nc1ccc(OC(F)(F)F)cc1)c1sccc1NCc1ccnc2ccccc12`, for which the relative cell viability was determined as 0.57 ± 0.095.
The value for `CCn1c2ccccc2c2cc(Nc3ccnc(NCCCN4CCOCC4)n3)ccc21` was 0.64 ± 0.089; that for `CC(=O)Nc1cccc(-n2c(=O)n(C3CC3)c(=O)c3c(Nc4ccc(I)cc4F)n(C)c(=O)c(C)c32)c1` was 0.78 ± 0.052; that for `COc1cc2nccc(Oc3ccc(NC(=O)Nc4cc(C)on4)c(Cl)c3)c2cc1OC` [Tivozanib (AV-951)] was 0.23 ± 0.11.
Regarding `CN1CCN(c2ccc3nc(-c4c(N)c5c(F)cccc5[nH]c4=O)[nH]c3c2)CC1` [Dovitinib (TKI-258) Dilactic Acid], the relative cell viability amounted to 0.563 ± 0.25.
Turning to `C[C@H](Nc1ncnc2nc[nH]c12)c1cc2cccc(Cl)c2c(=O)n1-c1ccccc1` [Duvelisib (IPI-145, INK1197)], the relative cell viability is 0.717 ± 0.025.
The value for `COc1ccc2c(Oc3ccc(NC(=O)c4c(C)n(CC(C)(C)O)n(-c5ccccc5)c4=O)nc3)ccnc2c1` was 0.76 ± 0.052.
In the case of `CCS(=O)(=O)Nc1ccc2c(c1)/C(=C(/Nc1ccc(CN3CCCCC3)cc1)c1ccccc1)C(=O)N2` [Hesperadin] it was 0.293 ± 0.12.
